The values below come from PubChem BioAssay (NCI).

Each structure is given as a SMILES string. This is part of a sample that, as a whole, favours compounds with a hit. Of some 79,000 tested, about 15% had one in any assay. Values without a mark were called inactive. Activity calls are given as the source filed them. No stated cut-off is given here; in the data, active means growth inhibition above about 70%; inactive means the rest.

A short description of the test: NCI Yeast Anticancer Drug Screen. Data for the CLN2oe strain (AID 163).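 Further: 0% = growth of vehicle-only control cultures.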 The settings on record: S. cerevisiae CLN2oe strain, at 33.0 µM, active compounds read high. The method, boiled down:
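Whole-cell yeast growth assay. A strain engineered for altered cell-cycle control received compound, and inhibition relative to vehicle-treated cultures was recorded.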
On to `CNC(=O)OCc1c(COC(=O)NC)c(C)n(-c2ccc(Cl)c(Cl)c2)c1C`, for which the growth inhibition was 46%. Take `COc1ccc2nc(N/N=C/c3sccc3C)cc(C)c2c1`: the growth inhibition is 96% (active). Consider `O=C(O)/C=C\C(=O)NNc1ccc(Br)cc1`, for which the growth inhibition was 99% (active). In the case of `S=c1[nH]nc(Cc2ccccc2)c(=S)[nH]1`, the growth inhibition was 91% (active). As to `COc1ccc2nc3cccc([N+](=O)[O-])c3c(NCCCO)c2c1`, the growth inhibition was 95% (active). The figure for `CCN(CC)CCSc1c2ccccc2nc2cc(NCC(=O)Nc3ccccc3-c3ccccc3NC(=O)CNc3ccc4c(SCCN(CC)CC)c5ccccc5nc4c3)ccc12` is 44%.

On to `Cc1ccc(N(C=O)c2c([N+](=O)[O-])cc([N+](=O)[O-])c3c2=[N+]([O-])CN=3)cc1`, for which the growth inhibition was 95% (active). The figure for `COc1ccc(C(=O)OCCc2ccccc2)cc1` is -7%; for `COc1ccc(C(=O)NCCN(C)C)c2nc3ccccc3cc12` it is 41%.

Turning to `NCC(O)CSCc1ccc(Cl)cc1` (configuration not stated), the growth inhibition is 0%. Consider `CN(C)/N=N/c1nc[nH]c1C(N)=O`, for which the growth inhibition is 0%. In the case of `O=c1[nH]c(=O)n(CCCO)cc1F`, the growth inhibition is 3%.

As to `COc1ccc(/C(=N/O)c2ccccc2C2=Nc3ccccc3C(NCc3ccccc3)O2)cc1C` (configuration not stated), the growth inhibition was 4%. With `CCCC(=O)OC(OC(=O)CCC)c1ccc([N+](=O)[O-])o1` the figure was -5%; with `O=C(/C(=C/c1ccccc1)CBr)c1ccccc1`, 95% (active); with `Cc1cccc(N2CCN(C(=O)/C(=C/c3ccccc3)NC(=O)c3ccccc3)CC2)c1`, 38%. With `c1cc(Nc2ccc3c(c2)OCO3)c2cc(C3CCCCC3)ccc2n1` the figure was 4%.
